System: Vero E6 infected with SARS-CoV-2
Assay: inhibition of SARS-CoV-2 cytopathic effect; higher = more antiviral protection, active = above 15
Conditions: 48 h

Measured: inhibition of SARS-CoV-2 cytopathic effect

O=C(NO)c1ccc(O)c(O)c1 [didox]
inactive: 1 nM 1.58% | 8.33 nM 0.68% | 100 nM 1.83% | 833.33 nM -2.16% | 10000 nM -2.13%

CC(C)(C)C(=O)CN1C(=O)[C@H](NC(=O)Nc2cccc(C(=O)O)c2)CN(C2CCCCC2)c2ccccc21 [nastorazepide]
inactive: 1 nM -1.25% | 8.33 nM -0.99% | 100 nM 0.77% | 833.33 nM 0.71% | 10000 nM -1.1%

OCCN1CCN(CC/C=C2/c3ccccc3Sc3ccc(C(F)(F)F)cc32)CC1 [flupentixol]
inactive: 1 nM -4.51% | 8.33 nM 0.12% | 100 nM -2.01% | 833.33 nM -0.29% | 10000 nM 0.08%

CCCN(C/C=C/I)C1CCc2cccc(O)c2C1 (stereo not given) [8-hydroxy-PIPAT]
inactive: 1 nM 3.48% | 8.33 nM 1.88% | 100 nM 3.63% | 833.33 nM 3.07% | 10000 nM -2.66%

Cc1ccc(Cl)c(OC[C@H](O)CNC(C)C)c1 [1-(2-chloro-5-methylphenoxy)-3-(isopropylamino)-2-propanol]
inactive: 1 nM 0.19% | 8.33 nM -0.3% | 100 nM -0.68% | 833.33 nM 0.3% | 10000 nM -2.47%

CC1(CN)Cc2ccccc2C1
inactive: 1 nM 4.53% | 8.33 nM -3.63% | 100 nM -3.31% | 833.33 nM 1.99% | 10000 nM -3.29%

CS(=O)(=O)c1ccc(-c2cn3ccccc3n2)cc1 [zolimidine]
inactive: 1 nM -3.68% | 8.33 nM 0.55% | 100 nM 3.07% | 833.33 nM -5.22% | 10000 nM -2.8%

O=C1C=CC(=O)C2=C1C1c3ccccc3C2c2ccccc21
inactive: 1 nM 1.05% | 8.33 nM 0.78% | 100 nM -0.03% | 833.33 nM 2.43% | 10000 nM 5.57%

COc1ccc2c(Oc3ccc(NC(=O)c4c(C)n(CC(C)(C)O)n(-c5ccccc5)c4=O)nc3)ccnc2c1
inactive: 1 nM 2.46% | 8.33 nM 1.91% | 100 nM -0.28% | 833.33 nM -1.35% | 10000 nM -0.65%

Nc1ncnc2c1ncn2CCOCP(=O)(O)O [adefovir]
inactive: 1 nM 6.28% | 8.33 nM 4.07% | 100 nM 2.27% | 833.33 nM 0.75% | 10000 nM 2.85%

O=C(Nc1ccc(Cl)nc1)c1ccc(Cl)cc1
inactive: 1 nM 0.45% | 8.33 nM 1.94% | 100 nM 2.79% | 833.33 nM 0.19% | 10000 nM 0.84%

O=C1NC(=O)C(=Cc2ccc(-c3ccc(F)cc3)o2)S1 (stereo in doubt)
inactive: 1 nM -2.32% | 8.33 nM 0.24% | 100 nM -0.68% | 833.33 nM 0.32% | 10000 nM 1.47%

Cc1ccc(F)c(NC(=O)Nc2ccc(-c3cccc4[nH]nc(N)c34)cc2)c1 [linifanib]
inactive: 1 nM -2.72% | 8.33 nM -3.15% | 100 nM -4.95% | 833.33 nM -2.75% | 10000 nM -2.71%

CCOc1ccn(-c2ccc(F)cc2)c(=O)c1C(=O)Nc1ccc(Oc2ccnc(N)c2Cl)c(F)c1
inactive: 1 nM 2.67% | 8.33 nM 1.32% | 100 nM -5.33% | 833.33 nM 2.11% | 10000 nM -3.09%

O=C1O[C@H](CO)[C@@H](O)[C@H](O)[C@H]1O [gluconolactone]
inactive: 1 nM -1.05% | 8.33 nM 1.67% | 100 nM -0.14% | 833.33 nM -0.97% | 10000 nM -1.07%

C[C@H]1N=C(N(C)C)N=C(N)N1 [imeglimin]
inactive: 1 nM 1.51% | 8.33 nM 1.14% | 100 nM 0.07% | 833.33 nM 0.43% | 10000 nM -0.77%

O=C1CCC[C@@H]2[C@H]3CCC[N+]4([O-])CCC[C@@H](CN12)[C@@H]34 (stereo not given in full) [oxymatrine]
inactive: 1 nM 2.76% | 8.33 nM 1.55% | 100 nM 1.11% | 833.33 nM 0.79% | 10000 nM -1.71%

O=C(O)CCCc1c[nH]c2ccccc12 [3-indolebutyric-acid]
inactive: 1 nM -1.83% | 8.33 nM -1.26% | 100 nM 0.03% | 833.33 nM -3.61% | 10000 nM -2.44%

CC1=C(C)C(=O)C(C(CCCCCC(=O)O)c2ccccc2)=C(C)C1=O (stereo not given) [seratrodast]
inactive: 1 nM -0.6% | 8.33 nM -1.68% | 100 nM 1.92% | 833.33 nM 2.24% | 10000 nM 1.24%
